Among all 330,000 compounds or so, about 1,300 (0.39%) were called active. Only a selection was taken, and actives are over-represented in it overall. A number with no mark means an inactive call.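 How the source made its calls: active means percent inhibition above a cutoff equal to the mean of all tested compounds plus 3 SD (cut at about 15% in these data); inactive means the rest.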
The compounds below were run against Protein-arginine deiminase type-4 (Homo sapiens) (UniProt Q9UM07) (assay: human PAD4 inhibitors, primary screen, biochemical, fluorescence polarization, 1536-well format (AID 485272;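 further: 0% = PAD4 with RCA probe and DMSO and 100% = probe without PAD4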)). Conditions: recombinant PAD4, RCA probe fluorescence polarization; at 6.36 µM; stronger effect = higher value.
Chain of Protein-arginine deiminase type-4 (Homo sapiens) (Q9UM07 whole entry, looked up): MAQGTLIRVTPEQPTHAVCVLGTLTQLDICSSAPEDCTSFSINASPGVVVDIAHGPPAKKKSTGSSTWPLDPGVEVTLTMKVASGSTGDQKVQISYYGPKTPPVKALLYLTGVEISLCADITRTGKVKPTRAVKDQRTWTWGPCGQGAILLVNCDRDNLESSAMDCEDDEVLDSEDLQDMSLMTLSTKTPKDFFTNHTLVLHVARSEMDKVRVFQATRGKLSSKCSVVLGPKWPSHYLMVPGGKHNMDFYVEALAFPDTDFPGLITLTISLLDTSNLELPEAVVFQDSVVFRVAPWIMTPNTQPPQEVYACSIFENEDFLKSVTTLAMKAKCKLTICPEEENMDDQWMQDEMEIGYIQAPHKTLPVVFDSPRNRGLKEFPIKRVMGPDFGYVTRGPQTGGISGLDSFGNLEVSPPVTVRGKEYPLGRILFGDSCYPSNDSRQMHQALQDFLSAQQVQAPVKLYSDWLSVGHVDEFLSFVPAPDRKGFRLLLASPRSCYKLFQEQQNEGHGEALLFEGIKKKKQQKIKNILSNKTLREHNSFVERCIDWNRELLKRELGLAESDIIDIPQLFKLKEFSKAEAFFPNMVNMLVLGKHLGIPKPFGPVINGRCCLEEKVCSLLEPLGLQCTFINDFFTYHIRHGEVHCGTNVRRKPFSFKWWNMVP

Structure (SMILES) | inhibition
COc1ccccc1C1=NCc2nnc(CSC)n2-c2ccc(Cl)cc21 | 21.5% (active)
CC/C(=N\NC(=O)c1ccccc1O)c1c(O)n(Cc2ccccc2)c(=O)[nH]c1=O | -6.35%
O=C(COc1ccc2ccccc2c1)N1CCN(Cc2ccncc2)CC1 | 3.09%
CC(C)N(CC#CCC1(O)c2ccccc2-c2ccccc21)C(C)C | 2.13%
CN1CCN(Cc2ccccc2C(F)(F)F)CC1 | 6.58%
Cc1ccc(N2C(=O)NC(=O)C(CCc3ccncc3)(Cc3cccc(Cl)c3Cl)C2=O)cc1 (stereo not given) | 1.57%
Cc1cccc(-n2c(O)c(C=NC34CN5CN(CN(C5)C3)C4)c(=O)[nH]c2=O)c1 | 6.25%
COc1ccc(CN2CCN(c3ccccc3F)CC2)c(OC)c1 | -6.62%
CCOC(=O)c1c(N)n(Cc2ccccc2)c2nc3ccccc3nc12 | 42.1% (active)
COc1cc(Cn2c(N)c(C(=O)NCc3ccco3)c3nc4ccccc4nc32)cc(OC)c1OC | -2.07%

Source: PubChem BioAssay AID485272 (The Scripps Research Institute Molecular Screening Center, 2010)
